Source: PubChem BioAssay (National Center for Advancing Translational Sciences (NCATS))
ATXN2 expr inh: inhibitors of ATXN2 expression. actives 0.72% (n = 360,000). Potency, µM (titrated, usually from 57 µM), inactives show top-dose activity change, negative = inhibition, most hits filed as inhibitors. HEK-293 ATXN2-luciferase reporter, luminescence, 24 h; also: % is scaled to controls: 0 for no effect and ±100 for the full control effect; nearly all actives have a fitted effect of over 55% in size
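ATXN2-luciferase reporter cells (luciferase flanked by upstream and downstream ATXN2 gene portions) were treated 24 h at 37 °C with compounds at up to 57 uM. SteadyGlo luminescence gave expression; GF-AFC fluorescence gave viability.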
TGFb inhibitor: blocks TGF-b signaling; actives 1.2% (n = 410,000); HepG2 CAGA-GFP TGF-b/SMAD3 reporter, GFP fluorescence, 18 h; TGF-beta stimulated, 500 pg/mL final; AID 588855; Potency, µM (highest dose often 46.1 µM), for inactives: at the top dose activity, negative = inhibition, hits mostly inhibitors; also: % is scaled to controls: 0 for no effect and ±100 for the full control effect; nearly all actives have a fitted effect of over 65% in size
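Per well, imaged GFP fluorescence of HEPG2 CAGA-GFP cells gives the signal; cells get compound, then TGF-beta (500 pg/mL final), 18 h at 37 degrees C; %Activity versus -TGF-beta and +DMSO controls.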
HepG2 viability: kills HepG2 cells in TGF-b inhibitor counter-screen. Potency, µM (titrated, usually from 46.1 µM), for inactives: top-dose activity change, negative = cytotoxicity, actives largely listed as cytotoxic. AID 588856. actives 0.76% (n = 410,000). HepG2 CAGA-GFP viability, ATP luminescence, 18 h
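HepG2 CAGA-GFP cells (1000/well, DMEM with 1% FBS) received compound, then TGF-beta at 500 pg/mL final, and were incubated 18 hours at 37 degrees C. Viability was read by CellTiter-Glo luminescence. Media-only wells were set as complete cell-killing and DMSO as no toxicity.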
ATXN viability: viability counter-screen for ATXN expression inhibitors. actives 0.49% (n = 400,000). S2 cells (HEK-293 line with an ATXN2-luciferase reporter) viability, CellTiter-Fluor protease fluorescence, 24 h. Potency, µM (highest dose often 56.7 µM), hits mostly cytotoxic. AID 651635; also: nearly all actives have a fitted effect of over 40% in size
TDP1 cell noCPT: qHTS for Inhibitors of human tyrosyl-DNA phosphodiesterase 1 (TDP1): qHTS in cells in absence of CPT | actives 15% (n = 420,000) | Potency, µM (highest dose often 46.2 µM), for inactives: top-dose activity change, negative = growth inhibition, actives largely listed as inhibitors | AID 686978, 2013 | DT40 Tdp1-/- hTDP1 cells, no CPT, ATP luminescence, 48 h; also: % is scaled to controls: 0 for no effect and ±100 for the full control effect; nearly all actives have a fitted effect of over 55% in size
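Luminescent ATP content (CellTiter-Glo) served as the growth readout. Knockout chicken DT40 cells expressing human TDP1 were exposed to compounds without camptothecin for a minimum 48 hr at 37 °C.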
TDP1 cell CPT: DT40-hTDP1 cell growth loss with CPT; chicken DT40 Tdp1-/-;hTDP1 cells + 20 nM CPT, ATP luminescence, 48 h; Potency, µM (titrated, usually from 46.2 µM), for the others: at the highest dose activity change, negative = growth inhibition, actives largely listed as inhibitors; actives 12% (n = 420,000); also: % is scaled to controls: 0 for no effect and ±100 for the full control effect; nearly all actives have a fitted effect of over 55% in size
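Chicken DT40 Tdp1-/- cells stably complemented with human TDP1 were seeded at 400 cells/well in medium containing 20 nM camptothecin, exposed to pin-transferred compounds, and grown at 37 °C for at least 48 hr. Viability was read as ATP luminescence.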
Active calls of the source: *; i = inactive; ? = inconclusive; · = no result shown. The list is not random: actives were taken first. Their share in the collection is about 17%. Calls follow the shape of the dose curve; as a rule, active = well fitted curve in the direction sought with a large enough effect; inconclusive = small, poorly fitted or top-dose-only effect, or another doubt; inactive = no such curve, though single readings can be large; an effect the other way counts as inactive or inconclusive. Potency is read from the fitted curve at half-maximal effect.

SMILES	ATXN2 expr inh	TGFb inhibitor	HepG2 viability	ATXN viability	TDP1 cell noCPT	TDP1 cell CPT
COC(=O)c1sc(OC)cc1OCc1ccc(C)cc1	2%	0%	-2%	i	-15%	-7%
COc1ccc(C2=NN(C(=O)CSc3nnc(-c4ccccc4F)o3)C(c3ccco3)C2)cc1 (stereo not given)	0%	-17%	-43%	i	21µM*	?
CCOC(=O)N1CCN(C(=O)C(=O)Nc2sc3c(c2C(=O)O)CC(C)(C)OC3)CC1	-9%	-3%	3%	i	-6%	?
CCOc1ccc(C(=O)Nc2onc3c2CCCC3)cc1	?	-5%	-50%	i	?	?
CC(C)c1ccc(-c2c(C#N)c(N)nc(SCC(=O)N3CCCCCC3)c2C#N)cc1	52%	-18%	-9%	i	-18%	-16%
CN(C)[C@@H](CO)c1nnc([C@H](Cc2ccc(O)cc2)NC(=O)C2CCNCC2)o1	4%	-1%	-7%	i	-17%	5%
CCCCC1=CC2=C(c3ccco3)C(=O)C(C)(OC(=O)c3ccc(OC)cc3)C(=O)C2=CN1CC1CC1 (stereo not given)	-19%	-23%	-7%	?	18µM*	8.2µM*
CNS(=O)(=O)c1cccc(C(=O)NCC(c2cccs2)N2CCOCC2)c1 (stereo not given)	-1%	-9%	2%	i	-19%	-5%
CC1CCn2c(nc3cc(C(=O)NCCc4ccccc4)ccc32)C1 (stereo not given)	·	-5%	1%	·	?	-27%
CC1(C)OC(=O)C2=C(C[C@@H](CCC(F)(F)F)O[C@H]2c2ccc(F)cc2)O1	9%	-13%	-31%	i	5%	5%
CN(C(=O)C1CCN(S(=O)(=O)c2cccs2)CC1)c1ccccc1	-7%	1%	-6%	i	16µM*	?
O=C(NCC1CCCO1)c1ccc2c(c1)N(Cc1ccccc1)C(=O)CS2 (stereo not given)	-9%	0%	-1%	i	-10%	-14%
CC1(C)N=C(N)N=C(N)N1c1ccc(Cl)cc1	·	·	·	i	0.34µM*	?
CC(=O)c1sc(=S)n(-c2ccc(Cl)cc2)c1C	·	-12%	-10%	i	?	18µM*
O=C(CCC(=O)c1ccccc1)Nc1ccc(F)c(Cl)c1	4%	1%	-13%	i	3%	11%
CCOC(=O)c1c(NC(=O)COc2ccccc2)sc2c1CC(C)(C)NC2(C)C	-25%	5%	12%	i	16µM*	?
COc1ccccc1CN(C)CC(=O)Nc1ccc(Cl)cc1C(F)(F)F	-4%	?	-14%	i	15µM*	21µM*
Cc1ccc(S(=O)(=O)c2[nH]c(-c3ccccc3)nc2SCC(=O)O)cc1	-4%	8%	-3%	i	-9%	-4%
COc1ccc2cc(/C=C/C(=O)N3CCN(CC(=O)N4CCCCCC4)CC3)ccc2c1	7%	0%	-33%	i	?	?
COc1cc2[nH]c3c(Cl)ncnc3c2cc1OC	6%	-7%	-9%	i	21µM*	?
O=C(Nc1cc2c(cc1C(=O)c1ccccc1)OCCO2)c1ccc(Br)cc1	·	8%	-4%	·	6%	2%
Cc1cc(Br)ccc1SCC(=O)OCC(=O)Nc1ncc(C(F)(F)F)cc1Cl	1%	?	0%	i	-3%	-4%
Cc1ccc(Nc2nc(N)nc(CN3CCN(Cc4ccc5c(c4)OCO5)CC3)n2)cc1C	-27%	-23%	-14%	i	18µM*	?
Cc1cc(Br)ccc1NC(=O)CN(C)C(=O)COc1cccc2c1OC(C)(C)C2	-4%	0%	2%	i	-21%	-18%
COc1ccc(C(c2sc3nc(C)nn3c2O)N2CCc3ccccc3C2)cc1 (stereo not given)	-3%	-5%	-21%	i	-22%	-20%
SMILES	ATXN2 expr inh	TGFb inhibitor	HepG2 viability	ATXN viability	TDP1 cell noCPT	TDP1 cell CPT
CCCCn1c(NCc2cc(Br)ccc2O)nc2ccccc21	-28%	?	-31%	i	15µM*	15µM*
COC(=O)CSc1ncnc2c1cnn2Cc1ccccc1	2%	-17%	-26%	i	-19%	-1%
CCOC(=O)c1ccc(NC(=O)c2nc[nH]c2C(=O)NCCCCCNC(=O)OC(C)(C)C)cc1	?	4%	-15%	?	18µM*	?
CN(C)c1ccc(CNC(=O)c2ccc3nc(Cc4ccccc4)oc3c2)cc1	?	?	-25%	?	21µM*	?
O=C(NCCc1ccccc1)c1ccc2c(c1)CCN2S(=O)(=O)c1ccccc1	14%	13%	-2%	i	15µM*	21µM*
COc1ccc(-c2nc(N3CCN(S(=O)(=O)c4ccccc4)CC3)c3ccccc3n2)cc1	·	-5%	-1%	·	·	·
O=C(c1ccc(-n2cncn2)c([N+](=O)[O-])c1)N1CCN(S(=O)(=O)c2cccc(F)c2)CC1	-9%	-1%	6%	?	?	?
COc1cc2c(cc1OC)CN(C(=O)c1nn(Cc3ccccc3)c(=O)c3ccccc13)CC2	12%	-30%	-17%	?	16µM*	?
O=c1[nH]c(N/N=C/c2ccc(O)cc2)nc2ccccc12	49%	-16%	-8%	i	23µM*	26µM*
COc1ccccc1NC(=O)c1cccc(NC(=O)c2ccco2)c1	-4%	11%	5%	i	?	-23%
CCNc1nc(NCC)nc(-n2cc(C(=O)c3cc(Cl)ccc3O)cn2)n1	·	25%	10%	·	10µM*	?
Cc1ccc(S(=O)(=O)NCCC(=O)N2CCC(Cc3ccccc3)CC2)cc1	-9%	-18%	0%	i	21µM*	15µM*
COC(=O)c1c(NC(=O)COC(=O)c2ccc(O)cc2)sc2c1CCCCC2	?	3%	-4%	?	29µM*	?
